# Results taken from PubChem BioAssay (NCATS).
# Values joined by “and” are separate entries in the source; they are usually repeats but may differ in a detail not shown here. Identical values can stand only once. A number with no mark means an inactive call. Inconclusive results are not listed. The list shows a part of the results. Where a call stands in place of a potency, no number is given. Active and inactive are the calls of the source. Calls come from the whole dose curve; as a rule, active = well fitted curve in the direction sought with a large enough effect; inconclusive = small, poorly fitted or top-dose-only effect, or another doubt; inactive = no such curve, though single readings can be large; an effect the other way counts as inactive or inconclusive.
# Assays:
# [1] = Cell Proliferation Assay against the TMD8 Cell Line (Caspase readout at 16 hrs) (AID 651712)
# Method in brief: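 TMD8 cells in RPMI with 5% FBS were treated with compound for 16 h at 37 C, then caspase 3/7 activation was read by Caspase-Glo luminescence. Percent activity was scaled to DMSO (0%) and 9.2 uM bortezomib final (100%).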
# [2] = biological target: Tyrosine-protein kinase Yes (Homo sapiens) (UniProt P07947); test: qHTS for small molecule inhibitors of Yes1 kinase: Primary Screen (AID 686947); note: nearly all actives have a fitted effect of over 60% in size
# Method in brief: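 ADP-Glo luminescence readout; final 4 nM Yes1, 0.1 mM ATP, 0.3 mg/mL poly(E4Y), Tris pH 7.5, MgCl2, DTT, Brij-35. 20 min compound preincubation, 60 min reaction at RT. Normalized to DMSO wells with and without enzyme.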
# [3] = qHTS for small molecule inhibitors of Yes1 kinase: Counter Assay (AID 686950);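 note: no kinase present so only ADP-Glo detection of a fixed ADP amount is tested; luminescence from ADP-Glo reporting ADP in a fixed ATP and ADP mixture; series mostly up to about 77 µM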
# Method in brief: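 Enzyme-free detection counter-screen: compounds preincubated 20 min in buffer, then 0.08 mM ATP plus 0.02 mM ADP added for 60 min at room temperature; ADP-Glo luminescence. Buffer 50 mM Tris pH 7.5, 10 mM MgCl2, 150 mM NaCl; normalized to ATP+ADP and ATP-only controls.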
# [4] = Cell Proliferation Assay against the TMD8 Cell Line (Caspase readout at 8 hrs) (AID 651713)
# Method in brief: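 Percent activity derived from Caspase-Glo signal, DMSO set to 0% and bortezomib (9.2 uM final) to 100%. TMD8 cells were exposed to compound for 8 h in RPMI with 5% FBS.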
# [5] = biological target: Arylsulfatase A (Homo sapiens) (UniProt P15289); test: qHTS screen for enhancers of Arylsulfatase A (ASA1): LOPAC Validation Assay (AID 720538)
# Method in brief: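 First, ASA-I179S fibroblasts from an MLD patient adhered for 6 hrs. Next, compounds were added for 48h. Then pNCS substrate (0.5mM final) with lysis buffer reacted 14h at room temperature before NaOH stop and fluorescence measurement.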
# [6] = qHTS for compounds that reverse cellular toxicity of Amyloid beta (A-beta) peptide in yeast: LOPAC Validation Assay (AID 720559); conditions: Potency: rescue of growth toxicity
# Method in brief: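 Activity is expressed relative to DMSO and an equimolar ferric chloride/clioquinol mix. Compounds were pinned into medium with A-beta-expressing yeast, grown 48 hr at 30 C, then read by absorbance at 600 nm.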
# [7] = qHTS for Activators of Parkin Expression: LOPAC Validation Assay (NLuc Reporter) (AID 720572; note: potency is the fitted concentration of half-maximal effect)
# Method in brief: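 Neuronal cells with a Parkin promoter-driven FLuc/NLuc coincidence reporter were treated 24 h at 37 C in 7-point dose response (LOPAC). NLuc luminescence read after FLuc; signals normalized to DMSO and positive control (100%).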
# [8] = biological target: DNA polymerase iota (Homo sapiens) (UniProt Q9UNA4); test: qHTS for Inhibitors of Polymerase Iota: Confirmatory Assay for Cherry-picked Compounds (AID 720496); conditions: Pol iota primer extension, TAMRA/BHQ fluorescence; note: potency is the fitted concentration of half-maximal effect
# Method in brief: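 Recombinant human Pol iota (10 nM) was preincubated with compound for 15 min at room temperature, then 50 nM final primer/template substrate was added; the substrate carried a TAMRA-labeled reporter strand and a BHQ-2-quenched template. Fluorescence was read at 0 and 10 min.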
# [9] = biological target: DNA polymerase kappa (Homo sapiens) (UniProt Q9UBT6); test: qHTS for Inhibitors of Polymerase Kappa: Confirmatory Assay for Cherry-picked Compounds (AID 720501); conditions: purified Pol-kappa, fluorescent strand-displacement substrate; note: potency is the fitted concentration of half-maximal effect
# Method in brief: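 10 nM human Pol-kappa was preincubated with compound 15 min at room temperature, then 50 nM (final) primer/template substrate with TAMRA-labeled reporter strand and BHQ-2-labeled template added. Fluorescence (Ex 525, Em 598 nm) read at 0 and 10 min.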
# [10] = biological target: DNA polymerase eta (Homo sapiens) (UniProt Q9Y253); test: qHTS for Inhibitors of Polymerase Eta: Confirmatory Assay for Cherry-picked Compounds (AID 720502); conditions: Pol eta primer extension, TAMRA/BHQ fluorescence, 10 min; note: potency is the fitted concentration of half-maximal effect
# Method in brief: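 Plates with 10 nM enzyme and compound stood 15 min at room temperature before substrate addition (50 nM final). Displacement of the TAMRA reporter from the BHQ-2 template was tracked for 10 min.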
# Chain of Arylsulfatase A (Homo sapiens) (P15289 whole entry, looked up): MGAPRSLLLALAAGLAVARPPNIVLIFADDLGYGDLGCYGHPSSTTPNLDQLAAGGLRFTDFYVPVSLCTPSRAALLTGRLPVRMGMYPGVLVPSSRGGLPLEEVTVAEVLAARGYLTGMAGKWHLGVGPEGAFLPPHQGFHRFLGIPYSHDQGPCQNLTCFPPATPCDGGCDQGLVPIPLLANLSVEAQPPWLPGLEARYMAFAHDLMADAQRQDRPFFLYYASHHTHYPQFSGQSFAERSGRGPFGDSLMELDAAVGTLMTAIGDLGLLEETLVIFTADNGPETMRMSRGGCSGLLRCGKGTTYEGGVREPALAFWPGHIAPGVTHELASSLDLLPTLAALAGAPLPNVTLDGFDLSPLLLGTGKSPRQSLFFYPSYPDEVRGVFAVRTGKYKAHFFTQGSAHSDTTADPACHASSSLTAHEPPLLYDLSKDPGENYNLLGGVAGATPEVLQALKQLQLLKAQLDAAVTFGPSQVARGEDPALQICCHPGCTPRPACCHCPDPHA
# Chain of DNA polymerase eta (Homo sapiens) (Q9Y253 whole entry, looked up): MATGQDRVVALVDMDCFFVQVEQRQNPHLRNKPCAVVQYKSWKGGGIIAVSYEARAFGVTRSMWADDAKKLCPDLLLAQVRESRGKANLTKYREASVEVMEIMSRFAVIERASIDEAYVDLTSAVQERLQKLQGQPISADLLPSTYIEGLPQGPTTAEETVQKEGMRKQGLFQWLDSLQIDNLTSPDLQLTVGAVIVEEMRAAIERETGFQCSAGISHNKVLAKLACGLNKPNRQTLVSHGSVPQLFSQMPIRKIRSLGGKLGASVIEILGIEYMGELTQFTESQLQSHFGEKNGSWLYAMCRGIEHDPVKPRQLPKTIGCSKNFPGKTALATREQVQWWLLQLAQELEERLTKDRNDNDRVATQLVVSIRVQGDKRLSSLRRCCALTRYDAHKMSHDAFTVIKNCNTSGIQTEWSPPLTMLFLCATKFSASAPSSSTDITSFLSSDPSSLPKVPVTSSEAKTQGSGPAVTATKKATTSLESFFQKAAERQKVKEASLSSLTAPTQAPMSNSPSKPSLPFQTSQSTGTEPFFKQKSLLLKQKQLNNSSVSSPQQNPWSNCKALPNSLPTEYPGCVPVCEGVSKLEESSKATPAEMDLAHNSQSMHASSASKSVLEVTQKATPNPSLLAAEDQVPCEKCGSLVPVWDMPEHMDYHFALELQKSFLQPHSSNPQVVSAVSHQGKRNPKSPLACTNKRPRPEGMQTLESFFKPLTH
# Chain of DNA polymerase kappa (Homo sapiens) (Q9UBT6 whole entry, looked up): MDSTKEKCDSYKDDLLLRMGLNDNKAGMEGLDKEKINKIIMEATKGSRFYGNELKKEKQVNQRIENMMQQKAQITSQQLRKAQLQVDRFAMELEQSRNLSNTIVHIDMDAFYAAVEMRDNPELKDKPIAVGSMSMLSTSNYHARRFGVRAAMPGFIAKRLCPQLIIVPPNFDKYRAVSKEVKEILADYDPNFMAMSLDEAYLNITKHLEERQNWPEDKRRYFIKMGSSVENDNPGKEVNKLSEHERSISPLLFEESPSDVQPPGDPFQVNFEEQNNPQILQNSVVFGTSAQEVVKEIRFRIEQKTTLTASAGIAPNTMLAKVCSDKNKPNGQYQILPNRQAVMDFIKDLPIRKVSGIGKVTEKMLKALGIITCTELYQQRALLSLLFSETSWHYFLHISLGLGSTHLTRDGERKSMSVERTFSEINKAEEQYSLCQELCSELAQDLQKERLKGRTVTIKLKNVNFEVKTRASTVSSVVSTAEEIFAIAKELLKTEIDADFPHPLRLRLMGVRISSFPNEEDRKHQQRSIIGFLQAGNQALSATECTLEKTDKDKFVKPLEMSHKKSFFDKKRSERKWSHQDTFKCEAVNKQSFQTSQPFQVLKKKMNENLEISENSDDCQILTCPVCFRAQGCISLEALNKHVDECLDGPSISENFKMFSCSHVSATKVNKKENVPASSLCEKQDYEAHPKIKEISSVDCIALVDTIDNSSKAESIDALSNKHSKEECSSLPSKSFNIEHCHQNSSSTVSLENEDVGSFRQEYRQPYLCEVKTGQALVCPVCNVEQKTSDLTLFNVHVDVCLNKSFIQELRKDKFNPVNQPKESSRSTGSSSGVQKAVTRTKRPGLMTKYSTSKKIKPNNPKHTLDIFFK
# Chain of Tyrosine-protein kinase Yes (Homo sapiens) (P07947 whole entry, looked up): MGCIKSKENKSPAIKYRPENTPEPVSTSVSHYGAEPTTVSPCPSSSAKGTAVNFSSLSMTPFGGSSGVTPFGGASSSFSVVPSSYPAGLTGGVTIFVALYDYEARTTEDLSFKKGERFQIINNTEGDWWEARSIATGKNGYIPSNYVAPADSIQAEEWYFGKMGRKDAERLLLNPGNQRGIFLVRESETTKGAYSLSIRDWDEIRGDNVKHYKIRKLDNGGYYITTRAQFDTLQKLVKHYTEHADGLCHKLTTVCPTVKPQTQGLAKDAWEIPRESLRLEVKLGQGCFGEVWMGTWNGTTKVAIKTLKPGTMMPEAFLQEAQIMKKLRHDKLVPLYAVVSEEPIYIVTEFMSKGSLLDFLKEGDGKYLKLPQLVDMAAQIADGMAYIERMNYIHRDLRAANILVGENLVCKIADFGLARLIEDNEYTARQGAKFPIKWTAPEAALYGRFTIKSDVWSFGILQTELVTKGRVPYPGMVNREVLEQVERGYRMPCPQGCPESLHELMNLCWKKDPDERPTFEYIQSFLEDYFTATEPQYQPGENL
# Chain of DNA polymerase iota (Homo sapiens) (Q9UNA4 whole entry, looked up): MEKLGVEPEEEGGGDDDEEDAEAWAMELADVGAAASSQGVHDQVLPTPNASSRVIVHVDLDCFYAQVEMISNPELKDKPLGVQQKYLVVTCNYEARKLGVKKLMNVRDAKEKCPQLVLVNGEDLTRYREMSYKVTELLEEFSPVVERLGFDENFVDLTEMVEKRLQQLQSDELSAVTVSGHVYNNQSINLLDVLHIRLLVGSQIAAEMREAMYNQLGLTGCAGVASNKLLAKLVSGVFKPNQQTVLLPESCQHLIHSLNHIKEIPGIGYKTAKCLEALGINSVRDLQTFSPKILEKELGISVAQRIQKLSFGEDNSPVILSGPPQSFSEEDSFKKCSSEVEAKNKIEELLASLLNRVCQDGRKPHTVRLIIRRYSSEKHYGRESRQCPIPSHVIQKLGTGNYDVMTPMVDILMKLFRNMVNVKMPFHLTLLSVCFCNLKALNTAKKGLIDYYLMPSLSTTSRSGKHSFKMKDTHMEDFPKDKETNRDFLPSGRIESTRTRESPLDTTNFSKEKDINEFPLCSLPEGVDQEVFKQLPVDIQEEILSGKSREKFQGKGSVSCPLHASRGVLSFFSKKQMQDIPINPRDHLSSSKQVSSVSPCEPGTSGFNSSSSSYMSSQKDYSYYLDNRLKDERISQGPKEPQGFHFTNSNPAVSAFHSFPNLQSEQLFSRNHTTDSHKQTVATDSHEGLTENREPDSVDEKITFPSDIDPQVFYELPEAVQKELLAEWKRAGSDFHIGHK
structure (smiles),measurement,setting,value
CN1CC(=O)N/C1=N/C(=O)Nc1cccc(Cl)c1,outcome,[1],inactive
same,outcome,[2],inactive
same,outcome,[3],inactive
C=CCc1cccc(/C=N/NC(=O)CN2CCN(Cc3ccccc3)CC2)c1O,outcome,[4],inactive
same,outcome,[2],inactive
same,outcome,[3],inactive
CC(C)NCC(O)COc1cccc2ccccc12 (stereo unspecified),Potency,[5],inactive
Oc1ccccc1O,Potency,[5],inactive
C[N+](C)(CCCCCC[N+](C)(C)CCCN1C(=O)c2cccc3cccc(c23)C1=O)CCCN1C(=O)c2cccc3cccc(c23)C1=O,Potency,[5],inactive
same,Potency,[6],inactive
same,Potency,[7],inactive
C=CC(=O)c1ccc(CCCCCC)cc1,Potency,[5],inactive
same,Potency,[6],inactive
same,Potency,[7],inactive
Cc1cc(NC(=O)Nc2ccc3c(ccn3C)c2)sn1,Potency,[5],inactive
same,Potency,[6],inactive
same,Potency,[7],inactive
C[N+]1(C)CCC(OC(=O)C(c2ccccc2)c2ccccc2)CC1,Potency,[5],inactive
same,Potency,[6],inactive
same,Potency,[7],inactive
CC(=O)/C=C1\C(=O)N(C)c2ccccc21,Potency,[5],inactive
same,Potency,[6],inactive
same,Potency,[7],inactive
O=C(O)[C@@H]1C[C@@H](C(=O)O)N1,Potency,[5],inactive
same,Potency,[6],inactive
same,Potency,[7],inactive
CO/N=C(\C(=O)N[C@@H]1C(=O)N2C(C(=O)O)=C(COC(C)=O)CS[C@H]12)c1csc(N)n1 (stereo in doubt),Potency,[8],18.9 µM (active)
same,Potency,[9],9.47 µM (active) and 8.44 µM (active)
same,Potency,[10],15.1 µM (active) and 19 µM (active) and 8.49 µM (active)
C#CCN1C(C)=C(C(=O)OC)C(c2cccc([N+](=O)[O-])c2)C(C(=O)OCC)=C1C (stereo unspecified),Potency,[5],inactive
same,Potency,[6],inactive
O=Nc1ccc2oc(=O)ccc2c1,Potency,[5],inactive
same,Potency,[6],inactive
same,Potency,[7],inactive
CO/N=C(\C(=O)N[C@@H]1C(=O)N2C(C(=O)O)=C(COC(C)=O)CS[C@H]12)c1csc(N)n1,Potency,[5],inactive
same,Potency,[6],inactive
same,Potency,[7],inactive
CN1C2CC(OC(=O)[C@H](CO)c3ccccc3)CC1C1OC12 (stereo partly specified),Potency,[5],inactive
same,Potency,[6],inactive
same,Potency,[7],inactive
CCN1/C(=C/C(C)=O)Sc2ccc(OC)cc21,Potency,[5],inactive
same,Potency,[6],inactive
same,Potency,[7],inactive
O=C(O)c1cc(=O)c2ccccc2[nH]1,Potency,[5],inactive
same,Potency,[6],inactive
same,Potency,[7],inactive
CCOC(=O)C1=C(C)NC(C)=C(C(=O)OCC)C1c1c(F)c(F)c(F)c(F)c1F,Potency,[5],inactive
same,Potency,[6],inactive
same,Potency,[7],4.11 µM (active)
Ic1ccc(N2CCN(Cc3c[nH]c4ncccc34)CC2)cc1,Potency,[5],inactive
same,Potency,[6],inactive
same,Potency,[7],inactive
CCCN(CC1CC1)c1nc(C)nc(Nc2c(Cl)cc(Cl)cc2Cl)c1Cl,Potency,[5],inactive
same,Potency,[6],inactive
same,Potency,[7],inactive
CC(=O)SCC[N+](C)(C)C,Potency,[5],inactive
same,Potency,[6],inactive
same,Potency,[7],inactive
Clc1ccc(N2CCN(Cc3cc4ccccn4n3)CC2)cc1,Potency,[5],inactive
same,Potency,[6],inactive
same,Potency,[7],inactive
